Assay results from PubChem BioAssay (NCATS).
Results filed as inconclusive are left out. Entries that show only a call come without a potency. Calls of active or inactive are those of the source. Calls follow the shape of the dose curve; as a rule, active = well fitted cell-killing curve with a large enough effect; inconclusive = small, poorly fitted or top-dose-only effect, or effect the other way; inactive = no such curve, though single readings can be large or run the other way.

Test: Quantitative highthroughput screen to assess conditional lethalithy of SEM cells grown in Human Plasma-Like Medium with dialyzed fetal bovine serum (HPLM+ds) (AID 1963882); also: nearly all actives have a fitted effect of over 35% in size
Details: SEM B-ALL cells in HPLM+ds, CellTiter-Glo viability, 48 h; series mostly up to 45.8 µM
Text: Assay Provider: Jason Cantor Ph.D.
Department of Biochemistry
University of Wisconsin-Madison, Madison, WI, USA
Chemical screening studies have identified drug sensitivities across hundreds of cancer cell lines but most putative therapeutics fail to translate. Discovery and development of drug candidates in models that more accurately reflect nutrient levels in human blood is a major challenge. Here we performed high-throughput screens in conventional versus Human Plasma-Like Medium (HPLM) to identify compounds that were "missed" when screening using the artificial culture condition. Sets of conditional anticancer compounds spanned phases of clinical development and included non-oncology drugs were assessed. […] We also traced conditional phenotypes for several chemotherapeutics to availability of HPLM-specific metabolites and confirmed others for compounds whose reported targets are encoded by nonessential genes. Our findings establish generalizable strategies for exploiting conditional lethality in HPLM to reveal therapeutic candidates and mechanisms of action in cancer cells.
Described herein are the results of each viability screens against three cell lines: NOMO1 (an acute myeloid leukemia cell line); P12-Ichikawa (a T-cell acute lymphoblastic leukemia); and SEM (a B-cell ALL). Each assay was screened using 3 different cell culture media: homemade human plasma-Like medium with 10% dialyzed fetal bovine serum (HPLM+ds); RPMI1640 with 10% untreated FBS and 5mM glucose (RPMI+s); and RPMI1640 with 10% dialyzed fetal bovine serum and 5 mM glucose (RPMI+ds).
PROTOCOL TABLE (as described by Inglese J, Shamu CE and Guy RK. 2007)
SEQUENCE No. (e.g., 1, 2, 3, etc.); […] (e.g., Cells, Incubation, Reagent, etc.); VALUE and DESCRIPTION.
1; Cells; 5 uL; white, solid bottom 1536-well Greiner assay plate.
2; Compounds; 23 nL; Kalypsis pin tool (Wako USA) equipped with a 1536-well pin head to transfer to the assay plates.
3; Incubation; 48 hours; 37C incubation.
4; Reagent; 3 uL; CellTiter Glo (Promega).
5; Incubation; 5 min, room temperature
6; Detection; Luminescence, Viewlux PerkinElmer.
NOTES (numbers refer to Sequence numbers above)
1. Briefly, 5 ul of cell reagent was dispensed using a Multidrop Combi Dispenser. The NOMO1 and SEM cells were plated at 500 cells/well and the P12-Ichikawa line at 1000 cells/well.
2. After seeding the cells, 23 nL of MIPE 4.1 library compounds (in DMSO) were added to each plate using a Kalypsys 1536 Pintool dispenser. Bortezomib at final concentration of […] and DMSO were added to each plate as positive and negative controls respectively. For each screen, MIPE 4.1 compounds were added over an eleven-point concentration range […] in 3-fold dilutions.
3. Each plate was covered with a stainless steel gasketed lid to prevent evaporation and incubated for 48 hour at 37C, 95% relative humidity, and 5% CO2.
4-5. Three microliter CellTilter-GloTM luminescent substrate mix (Promega) reagent was added to the assay plate and incubated at room temperature for 5 min.
6. The luminescence signal was measured using a ViewLux (PerkinElmer) multiplate reader with a 2 second exposure time per plate. Data for each compound were normalized as percent viability such that measurements for DMSO and the empty well controls in each plate were defined as 100% and 0%, respectively.
Potency is read from the fitted curve at half-maximal effect.

Structure (SMILES)	Potency
CC(=O)O[C@H]1C[C@@H]2CC[C@H]3[C@H]4C[C@H]([N+]5(C)CCCCC5)[C@@H](OC(C)=O)[C@@]4(C)CC[C@@H]3[C@@]2(C)C[C@H]1N1CCCCC1	inactive
OC1CCC(Nc2ncc3nc(Nc4c(F)cc(F)cc4F)n([C@@H]4CCOC4)c3n2)CC1 (stereo not given in full)	inactive
Nc1nc(-c2nn(Cc3ccccc3F)c3ncccc23)nc(N)c1N1CCOCC1	inactive
CN[C@H]1CCc2cc(OC)c(OC)c(OC)c2-c2ccc(OC)c(=O)cc21	6.6 nM (active)
CCCCCCCCCCCCCCCC(=O)O[C@H]1[C@@H](O)[C@@H](O)[C@@H]([C@H](NC(=O)[C@@H]2C[C@@H](CCC)CN2C)[C@H](C)Cl)O[C@@H]1SC	inactive
C[N+](C)([O-])CCNc1ccc(NCC[N+](C)(C)[O-])c2c1C(=O)c1c(O)ccc(O)c1C2=O	1180 nM (active)
Cc1nnc(C(=O)NC(C)(C)c2nc(C(=O)NCc3ccc(F)cc3)c(O)c(=O)n2C)o1	inactive
NC[C@H]1O[C@H](O[C@@H]2[C@@H](O)[C@@H](O[C@H]3O[C@H](CO)[C@@H](O)[C@H](N)[C@@H]3O)[C@H](N)C[C@@H]2N)[C@H](O)[C@@H](O)[C@H]1O	inactive
O=C(NOCC1CC1)c1ccc(F)c(F)c1Nc1ccc(I)cc1Cl	7430 nM (active)
COc1ccc2c(c1)CC[C@H]1[C@@H]2CC[C@]2(C)[C@@H](NCCCCCCN3C(=O)C=CC3=O)CC[C@H]12	inactive
COc1cc(O)c2c(c1)C(=O)c1cc(C)cc(O)c1C2=O	6450 nM (active)
CCC[C@H]1C[C@H](C(=O)N[C@@H]([C@@H]2O[C@@H](SC)[C@@H](O)[C@@H](O)[C@@H]2O)[C@H](C)Cl)N(C)C1	inactive
CC(C)c1onc(-c2c(Cl)cccc2Cl)c1COc1ccc(C=Cc2cccc(C(=O)O)c2)c(Cl)c1	inactive
CCC(C)(C)c1ccc(CC(C)CN2C[C@@H](C)O[C@@H](C)C2)cc1 (stereo not given in full)	inactive
CCS(=O)(=O)Nc1ccc2[nH]c(O)c(C(=Nc3ccc(CN4CCCCC4)cc3)c3ccccc3)c2c1	74.3 nM (active)
CCN1CCN(C(=O)N[C@H](C(=O)N[C@@H]2C(=O)N3C(C(=O)O)=C(CSc4nnnn4C)CS[C@@H]23)c2ccc(O)cc2)C(=O)C1=O	inactive
C[C@]1(CO)CN(c2cc(C(=O)Nc3ccc4c(c3)-c3c(c(C(N)=O)nn3-c3ccc(F)cc3)CC4)c(Cl)cn2)C[C@@]1(C)CO	18700 nM (active)
C[C@H](NC(=O)Cc1cc(F)cc(F)c1)C(=O)N[C@@H]1C(=O)N(C)c2ccccc2-c2ccccc21	4180 nM (active)
O=C(O)c1cccnc1	1180 nM (active)
CCN(CC)C(=S)SSC(=S)N(CC)CC	833 nM (active)

Structure (SMILES)	Potency
O=c1ccn([C@@H]2O[C@H](CO)[C@H](O)[C@@H]2F)c(=O)[nH]1	inactive
O=C(NCCCCN1CCOCC1)c1cc2ccccc2o1	inactive
CC(C)[C@H](O)C(=O)N[C@@H](C)C(=O)N[C@@H]1C(=O)N(C)CCc2ccccc21	inactive
CNCc1ccc(-c2[nH]c3cc(F)cc4c3c2CCNC4=O)cc1	inactive
O=C1Cc2cc(CCN3CCN(c4nsc5ccccc45)CC3)c(Cl)cc2N1	inactive
CC(C)NCC(O)COc1ccc(COCCOC(C)C)cc1 (stereo not given)	inactive
O=C(O)C1=NC(C(=O)O)CC(C=CN2c3cc(O)c(OC4OC(CO)C(O)C(O)C4O)cc3CC2C(=O)O)=C1 (stereo not given)	inactive
Cc1cc(Nc2nc(N[C@@H](C)c3ccc(F)cc3)c(C#N)cc2F)n[nH]1	3320 nM (active)
CC1(C)O[C@H]2CC(=O)OC[C@]23[C@H]2CC[C@@]4(C)[C@H](c5ccoc5)OC(=O)[C@H]5O[C@]54[C@]2(C)C(=O)C[C@@H]13	inactive
COC[C@H](NC(=O)c1cnc(C)s1)C(=O)N[C@@H](COC)C(=O)N[C@@H](Cc1ccccc1)C(=O)[C@@]1(C)CO1	93.5 nM (active)
COc1c(C)cnc(Cn2cnc3c(Cl)nc(N)nc32)c1C	372 nM (active)
O=C1C(c2c(O)[nH]c3ccccc23)=Nc2ccccc21	inactive
CS[C@H]1SC[C@@H]2C(=O)N(C)[C@H](C(C)C)C(=O)OC[C@H](NC(=O)c3cnc4ccccc4n3)C(=O)N[C@H](C)C(=O)N(C)[C@@H]1C(=O)N(C)[C@H](C(C)C)C(=O)OC[C@H](NC(=O)c1cnc3ccccc3n1)C(=O)N[C@H](C)C(=O)N2C	3.7 nM (active)
OCCn1cc(-c2ccc3c(c2)CCC3=NO)c(-c2ccncc2)n1	inactive
NC(=O)c1ncn([C@@H]2O[C@H](CO)[C@@H](O)[C@@H]2O)c1N	18700 nM (active)
CCCCc1nc2cc(C=CC(=O)NO)ccc2n1CCN(CC)CC	1870 nM (active)
CCNC(=O)c1cc2c(-c3cc(OCCN4CCCC4)c(Cl)cc3Cl)nc(N)nc2s1	2960 nM (active)
NC(=O)c1cnc(N[C@@H]2CCCC[C@@H]2N)nc1Nc1cccc(-n2nccn2)c1	11700 nM (active)
CN[C@H]1[C@@H](O)[C@@H]2O[C@@H]3O[C@H](C)CC(=O)[C@]3(O)O[C@@H]2[C@@H](NC)[C@H]1O	inactive
NC(=O)c1cccc(N)c1	inactive
